Source: PubChem (several laboratories)
The list is not random: actives were taken first. Their share in the collection is about 27%.
sEH inhibitor: soluble epoxide hydrolase inhibitors, primary screen, biochemical, human sEH; inhibition, % at 2 µM; Bifunctional epoxide hydrolase 2 (Homo sapiens), P34913; actives 0.34% (n = 91,000); recombinant human sEH enzymatic activity assay; in the data active = inhibition above about 80%
CYP2C9 inhib: blockers of cytochrome P450 2C9 activity – biochemical, luminescence, ADME assay, primary screen. P11712. CYP2C9 Supersomes, luciferin-H conversion. inhibition, % at 5 µM. actives 20% (n = 96,000);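 active = blocking of liver enzyme CYP2C9 beyond about 50% at 5 µM, limit read from the data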
Target sequence (P11712 whole entry, looked up): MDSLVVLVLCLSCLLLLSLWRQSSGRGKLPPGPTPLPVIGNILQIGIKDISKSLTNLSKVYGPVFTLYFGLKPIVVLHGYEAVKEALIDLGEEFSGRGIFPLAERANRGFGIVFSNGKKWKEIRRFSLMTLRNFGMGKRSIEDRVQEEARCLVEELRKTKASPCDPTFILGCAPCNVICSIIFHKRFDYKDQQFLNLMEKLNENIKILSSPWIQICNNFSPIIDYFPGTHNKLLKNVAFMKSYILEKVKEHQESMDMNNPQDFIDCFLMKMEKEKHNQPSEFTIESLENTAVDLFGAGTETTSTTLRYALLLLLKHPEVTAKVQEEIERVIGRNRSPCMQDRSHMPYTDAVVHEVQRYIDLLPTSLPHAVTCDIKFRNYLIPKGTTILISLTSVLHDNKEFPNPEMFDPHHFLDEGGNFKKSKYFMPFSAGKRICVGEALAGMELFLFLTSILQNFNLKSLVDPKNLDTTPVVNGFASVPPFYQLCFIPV
CYP2C19 inh: blockers of cytochrome P450 2C19 activity – biochemical, luminescence, ADME assay, primary screen. actives 21% (n = 96,000). AID 778, 2007. inhibition, % at 5 µM. CYP2C19 Supersomes, luciferin-H EGE luminescence, 30 min;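 active = CYP2C19 inhibition above a set limit at 5 µM in the primary screen, cut at about 50% in these data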;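 also: plate controls were negative control wells for no effect and 2.5 mM tranylcypromine positive control for full effect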
CYP2C9 act: human CYP2C9 activators, primary screen, biochemical, luminescence | recombinant CYP2C9, luciferin-H conversion; hits give high values; factor 1 = untreated enzyme, 0 = blocked | activation factor at 5 µM | actives 1.4% (n = 96,000);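 active = activation factor of 2 or more for CYP2C9 at a 5 µM dose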;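 also: 0 = sulfaphenazole-blocked wells and 1 = vehicle-only wells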
CYP2C19 act: human CYP2C19 activators, primary screen, biochemical, luminescence; Cytochrome P450 2C19 (Homo sapiens), P33261; recombinant CYP2C19, luciferin-H EGE luminescence; hits give high values; 0 = fully inhibited enzyme, 1 = untreated enzyme; activation factor at 5 µM; 96,000 tested, under 10 active;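 active = activation factor of at least 2 at 5 µM in the primary screen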;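 also: 0 = wells with 2.5 mM tranylcypromine and 1 = vehicle-only wells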
sEH activator: soluble epoxide hydrolase activators, primary screen, biochemical, human sEH | Bifunctional epoxide hydrolase 2 (Homo sapiens), P34913 | activation, % at 2 µM | purified human sEH enzymatic activity, activator screen | actives 0.04% (n = 91,000) | AID 717, 2007; in the data active = activation above about 37%
* hit, by the source's call; . = no result given.

SMILES | sEH inhibitor | CYP2C9 inhib | CYP2C19 inh | CYP2C9 act | CYP2C19 act | sEH activator
O=C(O)c1ccc(N2C(=O)C3ON(c4ccccc4)C(c4ccccc4F)C3C2=O)cc1 (centres undefined) | -48 | 0 | 52* | 1 | 0.5 | 44*
Cc1ccc(Cn2c(-n3nc(C)cc3C)nc3c2c(=O)[nH]c(=O)n3C)cc1 | -4 | 10 | 15 | 0.9 | 0.8 | 3
O=C(CSc1nc2ccccc2c(=O)n1NC(=O)Cc1ccccc1)NCc1ccccc1 | 5 | 93* | 46 | 0.1 | 0.5 | -3
C=C(C)COc1ccc(-c2[nH]ncc2Oc2ccccc2OCC)c(O)c1 | -5 | 100* | 96* | 0 | 0 | 6
COCCn1c(C)cc(C(=O)CSc2nc(C)cc(C)c2C#N)c1C | 5 | -14 | 78* | 1.1 | 0.2 | -7
CCOC(=O)CSC1=C(C#N)C(c2ccccc2)C(C(C)=O)=C(C)N1 (centres undefined) | 7 | 59* | 58* | 0.4 | 0.4 | -7
O=C(NCC(F)(F)F)N1CCOCC1 | 6 | -19 | -19 | 1.2 | 1.2 | -4
CCOC(=O)C1=C(C)N=C(/N=C/N(C)C)SC1c1ccccc1 (centres undefined) | . | 48 | 71* | 0.5 | 0.3 | .
CCN(CC)CCNC(=O)c1ccc(Cl)c(S(=O)(=O)Nc2ccc(Cl)cc2)c1 | 5 | -11 | -8 | 1.1 | 1.1 | -3
O=C(CC1(O)C(=O)N(Cc2ccccc2)c2ccccc21)c1ccc2c(c1)OCO2 (centres undefined) | 2 | 20 | 12 | 0.8 | 0.9 | -2
CC(C)(C)n1cnc2cc(NS(=O)(=O)c3ccc(Br)cc3)ccc21 | 2 | 99* | 100* | 0 | 0 | -1
CCOCCn1c(COc2ccccc2)nc2ccccc21 | -6 | 15 | 51* | 0.9 | 0.5 | 6
Cc1ccc(S(=O)(=O)N2CCC(C(=O)Nc3ccc4c(c3)OCO4)CC2)cc1 | 5 | -10 | 9 | 1.1 | 0.9 | -4
Cc1nc(CSc2ccc(Cl)cc2)cc(N2CCOCC2)n1 | -14 | 12 | 94* | 0.9 | 0.1 | 13
NC(=O)NC(Cc1ccccc1)C(=O)Nc1ccc(S(N)(=O)=O)cc1 (centres undefined) | -2 | -9 | -1 | 1.1 | 1 | 0
CC1/C(=C\c2ccc(Cl)cc2)C(=O)C2CC1C2(C)C (centres undefined) | -1 | 65* | 77* | 0.4 | 0.2 | 0
CC(c1ccccc1)C1C(C#N)=C(N)OC2=C1C(=O)CC(C)(C)C2 (centres undefined) | 22 | 84* | 90* | 0.2 | 0.1 | -22
Cc1csc(CCc2nc(C)cs2)n1 | -1 | 9 | 16 | 0.9 | 0.8 | 1
Cc1ccc(C)c(N2CCN(CC3CC=CCC3)CC2)c1 (centres undefined) | -2 | 6 | 11 | 0.9 | 0.9 | -1
Cc1cc(C(=O)NCc2ccccc2Br)no1 | 4 | -12 | 70* | 1.1 | 0.3 | -7
O=C(/C=C/c1c(Cl)cccc1Cl)N1CCN(c2ncccn2)CC1 | 4 | 52* | 96* | 0.5 | 0 | -2
Fc1ccc(N2CCN(C(c3cccs3)c3nnnn3CCc3ccccc3)CC2)cc1 (centres undefined) | -3 | . | . | . | . | 7
CN(C(=O)c1cccs1)c1ccccc1C(=O)O | 7 | -16 | -15 | 1.2 | 1.2 | -8
Cc1noc(C)c1S(=O)(=O)Nc1ccc(C(=O)NC2CCCCCC2)cc1 | 23 | 41 | -10 | 0.6 | 1.1 | -22
Cc1ccccc1-n1c(SCC(=O)c2cc(C)n(C)c2C)nnc1-c1ccncc1 | 1 | 92* | 99* | 0.1 | 0 | -1
SMILES | sEH inhibitor | CYP2C9 inhib | CYP2C19 inh | CYP2C9 act | CYP2C19 act | sEH activator
CCc1nnc(N2C(=O)c3cccc4cccc(c34)C2=O)s1 | -14 | -38 | -4 | 1.4 | 1 | 13
CC(C)CN(CCC(=O)O)CC(C)C | -7 | 22 | -27 | 0.8 | 1.3 | 7
O=C(Cc1ccccc1)NCC1CCCO1 (centres undefined) | -21 | 6 | 11 | 0.9 | 0.9 | 15
Fc1ccc2nc3n(c2c1F)CCCCCC3 | -10 | 5 | 49 | 0.9 | 0.5 | 10
CCOC(=O)c1[nH]c(C)c(/C=N/O)c1C | 3 | -39 | 10 | 1.4 | 0.9 | -5
CCOC(=O)CC1=C(C#N)C(c2cccnc2)C(C(=O)OCC)=C(N)O1 (centres undefined) | . | 75* | 73* | 0.2 | 0.3 | .
Cc1ccn2c(C(=O)c3ccc(Cl)cc3)cnc2c1 | 0 | 75* | 79* | 0.3 | 0.2 | -2
CCN(c1cccc(C(F)(F)F)c1)S(=O)(=O)c1ccc2c(c1)CCN2C(C)=O | -8 | 28 | 61* | 0.7 | 0.4 | 10
COc1cc(OC)cc(C(=O)OCC(=O)Nc2ccc(N3CCCCC3)cc2)c1 | 50 | 21 | 10 | 0.8 | 0.9 | -49
COC(=O)c1ccc(-c2sc3nc(N4CCOCC4)c4c(c3c2N)CCCC4)o1 | -10 | 55* | 57* | 0.4 | 0.4 | 11
Cc1noc(C)c1COc1ccc(C(=O)OCC(=O)NC2CCCCC2C)cc1 (centres undefined) | 51 | 59* | 27 | 0.4 | 0.7 | -50
CCn1c(CSCc2ccc(C)cc2)nnc1SCC(=O)N1CCN(c2ccccc2)CC1 | -14 | 78* | 34 | 0.2 | 0.7 | 17
CC1=CC(C)(C)Nc2ccc(C)cc21 | -5 | -21 | 9 | 1.2 | 0.9 | 4
COc1ccc(NC(=O)c2cc(S(=O)(=O)N3CCS(=O)(=O)CC3)ccc2Cl)cc1 | -3 | 21 | 2 | 0.8 | 1 | 9
CC(NC(=O)c1ccc(Cn2cc([N+](=O)[O-])cn2)o1)c1ccccc1 (centres undefined) | -14 | 27 | 28 | 0.7 | 0.7 | 14
O=C1N2c3ccccc3CCc3cccc(c32)C1(O)C(F)(F)F (centres undefined) | 5 | 34 | 52* | 0.7 | 0.5 | -3
Cc1cccc(N(C)C(=O)CCS(=O)(=O)c2cccc3nonc23)c1 | . | 20 | 94* | 0.8 | 0.1 | .
CCCC1CCC(C(=O)Nn2c(C)nc3ccccc3c2=O)CC1 (centres undefined) | 6 | . | . | . | . | -7
O=C(CSc1nnc(-c2cccnc2)n1Cc1ccco1)c1ccc(Br)cc1 | -3 | 80* | 88* | 0.2 | 0.1 | 3
COC(=O)C(NC(=O)c1ccco1)(Nc1nc(C)cs1)C(F)(F)F (centres undefined) | . | 31 | 33 | 0.7 | 0.7 | .
CC(=C1C(=O)c2ccccc2C1=O)N1CCC(C(N)=O)(N2CCCCC2)CC1 | 11 | -6 | -2 | 1.1 | 1 | -6
O=C(NCc1ccccn1)c1ccc(Cn2cc(Br)cn2)o1 | -17 | 0 | 4 | 1 | 1 | 14
